According to PubChem BioAssay AID624300 (Southern Research Specialized Biocontainment Screening …, 2012):
Out of some 2,400 compounds screened, about 360 (15%) were called active. A selection follows. Measured potencies and affinities stand elsewhere. A number with no mark means an inactive call.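 How the source made its calls: active means viability falls under 70% at one or more tested concentrations, taken as toxicity; inactive means viability stays over 70% at every dose.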

Experiment: viability loss in HeLa cells – cytotoxicity control for MgcRacGAP inhibitor project, dose response (AID 624300);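 further: 100% = median of untreated control wells on the same plate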
Conditions: CellTiter-Glo luminescence, 24 h; series mostly up to 100 µM; viability: at the top concentration

| SMILES | viability [%] |
| --- | --- |
| O=S(=O)(c1ccc2ccccc2c1)N1CCN(C2CCN(Cc3ccccc3)CC2)CC1 | 95.2 |
| O=C(CCCCCNC(=O)c1ccccc1)N/N=C/c1ccc(O)cc1O | 94.8 |
| O=S(=O)(O)c1cc(Cl)cc(N=Nc2ccc(O)cc2O)c1O | 99.5 |
| CCc1cc(-c2n[nH]c(CCC(=O)O)c2-c2nc3ccccc3n2C)c(O)cc1O | 102 |
| COc1ccc2c(c1)Sc1ccccc1N2 | 99.8 |
| Cn1cnc2cc(NCc3ccccc3O)ccc21 | 99.7 |
| CCN(CC)c1ccc(N=Cc2ccccc2[N+](=O)[O-])cc1 | 89.2 |
| CC(=O)OCCNc1cc(N2CCN(C)CC2)c2noc3c2c1C(=O)c1ccccc1-3 | 89.7 |
| CCOc1cc(/C=N\n2nnnc2N)ccc1O | 101 |
| CCOc1cc(/C=N/NC(=O)CCn2nc(C)cc2C)ccc1O | 110 |
| CCN(CC)c1ccc(NC(=O)COC(=O)Cc2ccsc2)cc1 | 101 |
| Nc1c(/C=C2/C=CC(=O)C(O)=C2)c(=O)nc2sc(CC(=O)N3CCCC3)nn12 | 101 |
| OCCCNC(=S)Nc1ccc(Nc2ccccc2)cc1 | 99.7 |
| CC(=O)Nc1ccc(OC(=O)Cc2ccc(Cl)cc2)cc1 | 101 |
| COc1cc(OC)c(OC)cc1CN1CCN(C(=O)c2cccc3ccccc23)CC1 | 81.6 |
| O=c1cc(-c2ccc(O)c(O)c2)oc2cc(O)c(C3OC(CO)C(O)C(O)C3O)c(O)c12 (stereo unspecified) | 103 |
| Oc1ccc(N2CCN(C(=S)NCCc3ccccc3)CC2)cc1 | 119 |
| CC1(C)CNc2cc(N)ccc2S1 | 106 |
| Nc1n[nH]c(=S)n1/N=C1/C(=O)Nc2ccccc21 | 102 |
| CC(C)N1CCN(C(=O)c2cccc(Cl)c2)CC1 | 102 |
| Fc1ccc(CNCc2ccccc2Cl)cc1 | 96.2 |
| C=CCc1cc(Cl)ccc1OCCN(C)C | 97.9 |
| CCN1CCN(CCCOc2ccc(Cl)cc2Br)CC1 | 99.2 |
| Oc1ccc2ccc(Cl)cc2c1 | 105 |
| CCn1nc(C)c(Br)c1C(=O)Sc1ccccc1Cl | 86.9 |

| SMILES | viability [%] |
| --- | --- |
| Cc1c(NC(=O)CNCc2ccc3c(c2)OCO3)c(=O)n(-c2ccccc2)n1C | 99.1 |
| Nc1ccc(N=Nc2ccc(N)cc2)cc1 | 103 |
| COc1cccc(OC)c1NC(=O)CN1CCN(C)CC1 | 100 |
| COc1ccc(/C=N/NC(=O)c2cnccn2)cc1O | 98.4 |
| O=C(CNCc1ccco1)Nc1cccc(S(=O)(=O)N2CCCCC2)c1 | 103 |
| Cc1cn([C@H]2C[C@H](O)[C@@H](CNCC3=Cc4cc(O)ccc4OC3)O2)c(=O)[nH]c1=O | 103 |
| CN1CCC(N(C)CC(=O)Nc2ccc3c(c2)OC(F)(F)O3)CC1 | 101 |
| CCN(c1ccccc1)S(=O)(=O)c1ccc(Cl)c(NC(=O)CN(C)C2CCN(C)CC2)c1 | 95.9 |
| COc1cc(/C=C/C(=O)OCC(=O)N2CCN(C(=O)c3ccco3)CC2)ccc1O | 102 |
| CCn1c(=O)c2c3c(sc2n2c(=S)[nH]nc12)CCC3 | 84.2 |
| CC1(C)OC(C)(C)/C(=C/Nc2ccc(O)cc2)C1=O | 99.8 |
| O=C(Nc1ccc(O)cc1)c1ccccc1OCc1ccccc1 | 101 |
| COc1cc(C(=O)N/N=C(\C)c2ccc(NC(=O)Cc3ccccc3)cc2)ccc1O | 103 |
| c1cc(CN2CCN(C3CCCCCC3)CC2)ccn1 | 101 |
| O=C1CC(Nc2ccc(N3CCOCC3)cc2)C(=O)N1Cc1ccccc1 (stereo unspecified) | 106 |
| CSc1ccccc1NC(=O)CNCCCN1CCOCC1 | 99.5 |
| COc1cc(CC(=O)OCC(=O)Nc2ccc(N(C)C)cc2)cc(OC)c1OC | 103 |
| Cc1cc(-c2n[nH]c(=S)n2/N=C/c2cccs2)n[nH]1 | 89.2 |
| CCCCNCC#CCOc1cc(C)ccc1C(C)C | 87.9 |
| C=CCNCC(O)COc1ccc(C(C)=O)cc1OC (stereo unspecified) | 98.9 |
| O=C(CNCc1ccco1)Nc1ccc(N2CCCCCC2)cc1 | 83.5 |
| CC1CN(CCCCOc2ccc(Cl)c3ccccc23)CC(C)O1 (stereo unspecified) | 83.8 |
| Cc1ccccc1OCCN1CCCC1 | 101 |
| COc1cc(C2NC(=O)C(C#N)=C(S)N2c2ccc(C)cc2)ccc1OC(C)C (stereo unspecified) | 99.7 |
| Nc1ccc2ccc(O)cc2c1 | 96.5 |

| SMILES | viability [%] |
| --- | --- |
| CCOc1cc(/C=C(\C#N)C(=O)NCC2CCCO2)ccc1O (stereo unspecified) | 96.2 |
| CCOc1cc(/C=C(\C#N)C(=O)NCc2cccnc2)ccc1O | 94.7 |
| O=C(CCC1CCCC1)N1CCN(C2CCCC2)CC1 | 90.8 |
| CC(C)(C)c1cc(C(=O)N/N=C/c2ccc(O)cc2)n(-c2ccccc2)n1 | 105 |
| Cc1cccc2sc(NNC(=O)c3cc(=O)c4ccccc4o3)nc12 | 80.6 |
| COc1ccc(NC(=S)NCC2CCN(c3ccc(OC)cc3)C2)cc1 (stereo unspecified) | 110 |
| C=CCc1cc(Cl)ccc1OCCn1ccnc1 | 101 |
| CCOc1cc(/C=N/NC(=O)CN2CCCCC2)ccc1O | 98.7 |
| O=C1CSC(=Nc2ccc(O)cc2)N1c1ccc(O)cc1 | 112 |
| COc1ccc(NC2CCCN(C(=O)c3cc(C)nc4cc(F)ccc34)C2)cc1 (stereo unspecified) | 102 |
| CN(C)c1ccc(N=c2sc3ccccc3n2C)cc1 | 87.8 |
| O=C(N/N=C/c1ccc(N2CCOCC2)s1)c1ccc(O)cc1 | 101 |
| Cc1c(N=Nc2ccc(N(C)C)cc2)c(=O)n(-c2ccccc2)n1C | 103 |
| O=C(N/N=C/c1ccc(O)cc1)c1cc[n+](Cc2ccccc2)cc1 | 102 |
| CCc1nnc(NC(=O)CSCc2cc(=O)n3ccsc3n2)s1 | 97.5 |
| COc1ccc([C@H]2CN(c3ccc(OC)cc3)C(=O)[C@@H]2CC(=O)Nc2ccccc2)cc1 | 92.8 |
| COc1cc(/C=N/NC(=O)C2(O)c3ccccc3-c3ccccc32)ccc1O | 105 |
| O=C1C=CC(=O)N1c1ccc(Nc2ccccc2)cc1 | 101 |
| O=C(O)C1CCN(Cc2cnn(-c3ccccc3)c2-n2cccc2)CC1 | 104 |
| COc1cc(/C=N/NC(=O)c2ccc3c(c2)OCO3)ccc1O | 94.8 |
| COc1ccc(CCNCCN2CCOCC2)cc1 | 106 |
| Oc1ccc(/C=N/NC(=S)Nc2cccnc2)c(O)c1 | 98.1 |
| CN=c1scc(C)n1/N=C/c1ccc(O)cc1O | 83.2 |
| CN=c1scc(-c2ccc(F)cc2)n1/N=C/c1ccc(O)c(O)c1 | 90.5 |
| CN=c1scc(-c2ccco2)n1/N=C/c1ccc(O)c(O)c1 | 97.5 |

| SMILES | viability [%] |
| --- | --- |
| COC(=O)c1[nH]c2ccccc2c1NC(=O)Oc1ccccc1 | 88.4 |
| Nc1ccc(N2CCOCC2)c(Cl)c1 | 102 |
| CC(=Nc1ccc(O)cc1)c1sc2ccccc2c1O | 112 |
| Oc1ccc(N=Cc2cc(Br)c(N3CCOCC3)o2)cc1 | 103 |
| COc1ccccc1Nc1n[nH]c(=S)s1 | 92.9 |
| O=C(Cn1c(C(=O)NCc2ccco2)cc2sccc21)c1ccccc1 | 93.1 |
| COc1ccc(C=NNC(=O)c2cc(C)oc2C)cc1O | 81 |
| Cc1c(C(=O)N/N=C/c2ccc(O)cc2)sc(=S)n1C | 106 |
| Cc1nonc1C(=O)N/N=C/c1ccc(O)c(O)c1 | 91.9 |
| Oc1cc(O)c2c(c1)O[C@H](c1ccc(O)c(O)c1)[C@H](O)C2 | 102 |
| CCOC(=O)c1c(OCC)[nH]c2c1cc(O)c1ccccc12 | 98.7 |
| c1coc(CSSCc2ccco2)c1 | 105 |
| COc1cc(/C=N/n2nnnc2N)ccc1O | 93.9 |
| Cc1cc(C)cc(NC(=O)C(NCCN2CCOCC2)c2ccccc2)c1 (stereo unspecified) | 94.9 |
| CN=c1scc(C)n1/N=C/c1cc(Br)c(O)c(OC)c1 | 93.5 |
| O=c1oc2cc(O)ccc2c2oc3cc(O)ccc3c12 | 98.3 |
| Cc1cc(O)ccc1N/C=C1\CCCC1=O | 90.5 |
| CN(C)/C=C/c1oc2ccc(O)cc2c1[N+](=O)[O-] | 94.5 |
| CC(C)COc1ccc(N)cc1OCC(C)C | 104 |
| Nc1cc2c([N+](=O)[O-])cccc2o1 | 95.3 |
| COc1cc(Sc2ccc(C)cc2)c(OC)cc1N | 94.1 |
| COc1ccc(NCCC(O)c2ccc(Cl)cc2)cc1 (stereo unspecified) | 106 |
| COc1ccc(NC2CCCN(C(=O)COc3ccc(C(C)=O)cc3)C2)cc1 (stereo unspecified) | 100 |
| S=c1[nH]nc(-c2ccncc2)n1/N=C/c1ccccc1 | 100 |
| COc1ccc(N2CCN(C(=O)c3ccc(Br)o3)CC2)cc1 | 105 |

| SMILES | viability [%] |
| --- | --- |
| O=[N+]([O-])c1ccc(C2CC(c3ccccc3)=Nc3ccccc3S2)cc1 (stereo unspecified) | 85.2 |
| CCOC1=C/C(=C/c2c(N)n3nc(S(=O)(=O)CC)sc3nc2=O)C=CC1=O | 108 |
| COc1ccc(OC(=O)c2cc(S(=O)(=O)N3CCCC3)ccc2Cl)cc1 | 97 |
| O=C(Cn1c(C(=O)NCC2CCCO2)cc2sccc21)c1ccccc1 (stereo unspecified) | 93.5 |
| CCOc1cc(/C=N\NC(=O)CC(=O)NCCc2ccccc2)ccc1O | 101 |
| CS(=O)(=O)c1ccc2c(c1)sc1nc(=O)c(/C=C3/C=CC(=O)C(O)=C3)c(N)n12 | 94.4 |
| CCCCN(C)C(=O)C1CCN(Cc2ccc(OCc3ccccc3)cc2)CC1 | 90.2 |
| COc1ccc(NCC(O)COc2ccc(C(C)(C)C)cc2)cc1 (stereo unspecified) | 100 |
| C#CCOc1ccccc1CNC1CCN(Cc2ccccc2)CC1 | 97.2 |
| O=C(NCCNCC(O)COc1ccc(O)cc1)N1CCOCC1 (stereo unspecified) | 109 |
| O=C(Cc1coc2cc(O)ccc12)NNC(=O)c1ccc(Br)s1 | 111 |
| CCc1ccc(CNc2ccc(N3CCN(C(C)=O)CC3)cc2)cc1 | 99.8 |
| COc1cc(N=Nc2ccc(C)cc2S(N)(=O)=O)c(C)cc1N | 94.5 |
| COc1cc(/C=N/NC(=O)CCNC(=O)c2ccccc2Cl)ccc1O | 97.2 |
| COc1cc(/C=C/C(=O)OCC(=O)Nc2ccc3c(c2)OCCO3)ccc1O | 115 |
| Oc1ccc(-c2csc(NCc3ccco3)n2)cc1 | 110 |
| CN(c1ccc(O)cc1)c1nc(-c2cccnc2)cs1 | 98.8 |
| COc1ccc(N)cc1NC(=O)CN1CCOCC1 | 92.2 |
| CC/C(=N\O)c1ccc(O)c(OC)c1 | 99.7 |
| CC(C(=O)N(C)Cc1ccccc1)N1CCN(C/C=C/c2ccccc2)CC1 (stereo unspecified) | 93.8 |
| COc1ccc(N2CCN(C(=O)CCCn3c(=O)c4cccn4c4cccnc43)CC2)cc1 | 96 |
